PubChem BioAssay (Tox21)
Results filed as inconclusive are left out. Some structures have more than one record in an assay (separate samples or runs), and their calls can disagree. Active and inactive are the calls of the source. Unless noted, the call rests on the fitted dose curve.

Columns and labels:
[1] = qHTS assay to identify small molecule agonists of the vitamin D receptor (VDR) signaling pathway - cell viability counter screen (AID 743224; active means well fitted curve in the direction sought with a large enough effect in the repeat runs; an effect the other way counts as inactive or inconclusive; further: series mostly up to about 63 µM; nearly all actives have a fitted effect of over 50% in size)
Summary of the method: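 Plated VDR-bla cells (4 h, 37C) received compound, incubated 16 h, then LiveBLAzer substrate 2 h RT; CellTiter-Glo added afterwards, luminescence read at 30 min.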

[2] = qHTS assay to identify small molecule antagonists of the vitamin D receptor (VDR) signaling pathway - cell viability counter screen (AID 743225; active means well fitted curve in the direction sought with a large enough effect in the repeat runs; an effect the other way counts as inactive or inconclusive; further: nearly all actives have a fitted effect of over 50% in size)
Summary of the method: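 Read-out: CellTiter-Glo luminescence measured 30 min after reagent addition at room temperature. Cells were VDR-bla HEK 293T exposed 16 h at 37C, 5% CO2, to compound with 3 nM final calcitriol agonist.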

[3] = qHTS assay to identify small molecule agonists of the NFkB signaling pathway (AID 1159509; active means well fitted curve in the direction sought with a large enough effect in the signal ratio in the repeat runs, not every such curve was filed as active; the % refers to the signal ratio; further: series mostly up to about 61 µM)
Summary of the method: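 ME-180 NFkB-bla, 2,000 cells/well, overnight plating; cpd pinned in DMSO, 5 h 37 C; B/G FRET substrate 1.5 h RT; ex 405, em 460/530 nm.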

[4] = qHTS assay to identify small molecule agonists of the NFkB signaling pathway - cell viability counter screen (AID 1159515); further: series mostly up to about 61 µM; nearly all actives have a fitted effect of over 55% in size
Summary of the method: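 Using the same wells as the NFkB reporter read, ME-180 NFkB-bla cells given compounds for 5 hr were assessed for viability via CellTiter-Glo, with luminescence taken after a 30 min room-temperature incubation.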

[5] = qHTS assay to identify small molecule agonists of the endoplasmic reticulum stress response signaling pathway (AID 1159516; active means well fitted activation curve with a large enough effect in the signal ratio in the repeat runs, not every such curve was filed as active; the % refers to the signal ratio)
Summary of the method: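 An ESRE-bla HeLa cell assay: compounds were pin-transferred from DMSO onto overnight-plated cells and left 5 hr at 37 C. Substrate was then loaded for 2 hr at room temperature before reading fluorescence at 460 nm and 530 nm.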

[6] = qHTS assay to identify small molecule agonists of the endoplasmic reticulum stress response signaling pathway - cell viability counter screen (AID 1159517);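 further: HeLa cells carrying an ER stress response element beta-lactamase reporter; series mostly up to about 61 µM; nearly all actives have a fitted effect of over 50% in size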
Summary of the method: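 ESRE-bla HeLa cells, 1,500 per well, seeded overnight then treated with compounds for 5 hr at 37 C. After the beta-lactamase read, viability in the same wells is measured by CellTiter-Glo luminescence after 30 min at room temperature.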

[7] = qHTS assay to identify small molecule antagonists of the retinoid-related orphan receptor gamma (ROR-gamma) signaling pathway - cell viability counter screen (AID 1159520; active means well fitted curve in the direction sought with a large enough effect in the repeat runs; an effect the other way counts as inactive or inconclusive; further: nearly all actives have a fitted effect of over 50% in size)
Summary of the method: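 Tet-on ROR gamma CHO cells were given compounds for 2 hr, then doxycycline hyclate at 1 uM final, and incubated 16 hr at 37 C. Viability was measured as ATP content by CellTiter-Glo luminescence.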

[8] = qHTS assay to identify small molecule agonists of the AP-1 signaling pathway - cell viability counter screen (AID 1159525); further: nearly all actives have a fitted effect of over 55% in size
Summary of the method: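 AP-1-bla ME-180 cells in Opti-MEM with 0.5% dialyzed FBS, compound exposure 5 h at 37 C in 15-point titration. Viability read in the same wells as ATP content by CellTiter-Glo luminescence, normalised to tetra-n-octylammonium bromide and DMSO controls.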

[9] = target: Nuclear receptor ROR-gamma (Homo sapiens) (UniProt P51449); assay: qHTS assay to identify small molecule antagonists of the retinoid-related orphan receptor gamma (ROR-gamma) signaling pathway (AID 1159521; active means well fitted curve in the direction sought with a large enough effect in the repeat runs; an effect the other way counts as inactive or inconclusive; further: nearly all actives have a fitted effect of over 50% in size; further: potency means the concentration at half of the fitted maximal effect)
Summary of the method: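 CHO Tet-on RORγ, RORE-luc reporter. Cpd 2 h pre-incubation, then dox hyclate 1 uM final, 16 h, 37 C/5% CO2. ONE-Glo luminescence; decrease = antagonist.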

[10] = qHTS assay to identify small molecule agonists of the AP-1 signaling pathway (AID 1159526)

Measured: Potency

O=S(=O)(c1ccc(Cl)cc1)c1cc(Cl)c(Cl)cc1Cl
inactive: [1] | [2] | [3] | [4] | [5] | [6] | [7] | [8]

Nc1ccc(Br)cc1
inactive: [2] | [3] | [4] | [5] | [6] | [7] | [9] | [8] | [10]

CC(C)(Cl)Cl
inactive: [1] | [2] | [3] | [4] | [5] | [6] | [7] | [8] | [10]

C#CCN(C)[C@H](C)Cc1ccccc1
inactive: [1] | [2] | [3] | [4] | [5] | [6] | [7] | [8] | [10]

CC(C)(C)OOC(C)(C)C
inactive: [1] | [2] | [3] | [4] | [5] | [6] | [7] | [9] | [8] | [10]

CCNc1nc(NC(C)(C)C)nc(SC)n1
inactive: [1] | [2] | [3] | [4] | [5] | [6] | [7] | [8] | [10]

CCc1cccc(C)c1N(C(=O)CCl)C(C)COC (stereo unspecified)
inactive: [1] | [2] | [3] | [4] | [5] | [6] | [7] | [8] | [10]

CNC(=O)Oc1ccccc1OC(C)C
inactive: [1] | [2] | [4] | [5] | [6] | [7] | [9] | [8] | [10]

c1ccc(OP(Oc2ccccc2)Oc2ccccc2)cc1
inactive: [1] | [2] | [3] | [4] | [5] | [6] | [7] | [9] | [8] | [10]

O=C(O)c1ccccn1
inactive: [1] | [2] | [3] | [4] | [5] | [6] | [7] | [9] | [8] | [10]

CCC(C)(CC)c1cc(NC(=O)c2c(OC)cccc2OC)on1
inactive: [1] | [2] | [3] | [4] | [5] | [6] | [7] | [8] | [10]

O=[N+]([O-])c1ccccc1
inactive: [1] | [2] | [3] | [4] | [5] | [6] | [7] | [9] | [8] | [10]

CCCCN(CC)C(=O)SCCC
inactive: [1] | [2] | [3] | [4] | [5] | [6] | [7] | [9] | [8] | [10]

O=S(=O)(c1ccc(O)cc1)c1ccc(O)cc1
inactive: [1] | [2] | [3] | [4] | [5] | [6] | [7] | [8] | [10]

CC(C)=C[C@@H]1[C@@H](C(=O)OCc2coc(Cc3ccccc3)c2)C1(C)C
inactive: [1] | [3] | [4] | [5] | [6] | [7] | [8] | [10]

c1cc2c3c(cccc3c1)CC2
inactive: [1] | [2] | [3] | [4] | [5] | [6] | [7] | [9] | [8] | [10]

CC(C)N1C(=O)c2ccccc2NS1(=O)=O
inactive: [1] | [2] | [3] | [4] | [5] | [6] | [7] | [9] | [8] | [10]

Cc1ccc(N)cc1Cl
inactive: [1] | [2] | [3] | [4] | [5] | [6] | [7] | [9] | [8] | [10]

CCC[CH2][Sn]([Cl])([Cl])[Cl]
inactive: [1] | [2] | [3] | [4] | [5] | [6] | [7] | [9] | [8] | [10]

c1ccc2c(c1)oc1ccccc12
inactive: [1] | [2] | [3] | [4] | [5] | [6] | [7] | [8] | [10]

O=C(NC(=O)c1c(F)cccc1F)Nc1cc(Cl)c(OC(F)(F)C(F)C(F)(F)F)cc1Cl (stereo unspecified)
inactive: [1] | [2] | [3] | [4] | [5] | [6] | [7] | [9]

CC(C)OC(=O)Nc1cccc(Cl)c1
inactive: [1] | [2] | [4] | [5] | [6] | [7] | [9] | [8]

Nc1c(Cl)c(Cl)nc(C(=O)O)c1Cl
inactive: [1] | [2] | [4] | [5] | [6] | [7] | [9] | [8] | [10]

Nc1ccccc1C(=O)O
inactive: [1] | [2] | [4] | [5] | [6] | [7] | [8] | [10]

CCOP(OCC)OCC
inactive: [1] | [2] | [4] | [5] | [6] | [7] | [9] | [8] | [10]

CN(C)N=O
inactive: [1] | [2] | [4] | [5] | [6] | [7] | [9] | [8] | [10]

ClCc1cccnc1
inactive: [1] | [2] | [4] | [5] | [6] | [7] | [9] | [8] | [10]

CCCCCCCCCl
inactive: [1] | [2] | [4] | [5] | [6] | [7] | [8] | [10]

CCN(CC)c1ccccc1
inactive: [1] | [2] | [4] | [5] | [6] | [7] | [9] | [8] | [10]

COc1ccc2c3c1O[C@H]1[C@@H](O)C=C[C@H]4[C@@H](C2)N(C)CC[C@@]341
inactive: [1] | [2] | [4] | [5] | [6] | [7] | [8] | [10]
60.1 µM (active) and inactive: [9]

C1CC2OC2CC1C1CO1 (stereo unspecified)
inactive: [1] | [2] | [4] | [5] | [6] | [7] | [9] | [8] | [10]

CN(C)CCO
inactive: [1] | [2] | [4] | [5] | [6] | [7] | [9] | [8] | [10]

ClCCBr
inactive: [1] | [2] | [4] | [5] | [6] | [7] | [9] | [8] | [10]

CN(C)[C@@H]1C(=O)C(C(N)=O)=C(O)[C@@]2(O)C(=O)C3=C(O)c4c(O)cccc4[C@@](C)(O)[C@H]3C[C@@H]12
inactive: [4] | [5] | [6] | [7] | [8] | [10]

O=[N+]([O-])c1ccc(Oc2ccc(Cl)cc2Cl)cc1
inactive: [1] | [2] | [4] | [5] | [6] | [7] | [9] | [8] | [10]

CCCCOC(=O)c1ccccc1C(=O)OCCCC
inactive: [1] | [2] | [4] | [5] | [6] | [7] | [9] | [8]

O=[N+]([O-])c1ccc([As](=O)(O)O)cc1
inactive: [1] | [2] | [4] | [5] | [6] | [7] | [8] | [10]

C=CCO
inactive: [1] | [2] | [4] | [5] | [6] | [7] | [8] | [10]

COC(=O)NC(=S)Nc1ccccc1NC(=S)NC(=O)OC
inactive: [1] | [2] | [4] | [5] | [6] | [7] | [9] | [8] | [10]

C=CC(N)=O
inactive: [1] | [2] | [4] | [5] | [6] | [7] | [9] | [8] | [10]

CC(C)(C)C(O)(CCc1ccc(Cl)cc1)Cn1cncn1 (stereo unspecified)
inactive: [1] | [2] | [4] | [5] | [6] | [7] | [9] | [8] | [10]

CC(C)C1(C)N=C(c2nc3ccccc3cc2C(=O)O)NC1=O (stereo unspecified)
inactive: [1] | [2] | [4] | [5] | [6] | [7] | [9] | [8] | [10]

[O-][Cl+2]([O-])O
inactive: [1] | [2] | [4] | [5] | [6] | [7] | [8] | [10]

[N-]=[N+]=[N-]
inactive: [1] | [2] | [4] | [5] | [6] | [7] | [9] | [8] | [10]

CC1OC(C)OC(C)O1 (stereo unspecified)
inactive: [1] | [2] | [4] | [5] | [6] | [7] | [9] | [8] | [10]

Clc1ccccc1Cl
inactive: [1] | [2] | [4] | [5] | [6] | [7] | [9] | [8] | [10]

CC(C)NC(=O)N1CC(=O)N(c2cc(Cl)cc(Cl)c2)C1=O
inactive: [1] | [2] | [4] | [5] | [6] | [7] | [9] | [8] | [10]

CON(C)C(=O)Nc1ccc(Cl)c(Cl)c1
inactive: [1] | [2] | [4] | [5] | [6] | [7] | [9] | [8] | [10]

Cc1cc(-c2cc(C)c(N)c(C)c2)cc(C)c1N
inactive: [1] | [2] | [4] | [5] | [6] | [7] | [9] | [8] | [10]

O=Cc1cccc(Oc2ccccc2)c1
inactive: [1] | [2] | [4] | [5] | [6] | [7] | [9] | [8] | [10]

CN1C(=O)CN=C(c2ccccc2)c2cc(Cl)ccc21
inactive: [1] | [2] | [4] | [5] | [6] | [7] | [9] | [8] | [10]

CCOC(=O)c1ccccc1C(=O)OCC
inactive: [1] | [2] | [4] | [5] | [6] | [7] | [9] | [8] | [10]

CCOP(=S)(OCC)Oc1cnc2ccccc2n1
inactive: [1] | [2] | [4] | [5] | [6] | [7] | [8] | [10]

CCCN(CCC)N=O
inactive: [1] | [2] | [4] | [5] | [6] | [7] | [9] | [8] | [10]

COP(N)(=O)SC (stereo unspecified)
inactive: [1] | [2] | [4] | [5] | [6] | [7] | [9] | [8] | [10]

CC(Br)C(=O)O (stereo unspecified)
inactive: [1] | [2] | [4] | [5] | [6] | [7] | [9] | [8] | [10]

Cc1cccc([N+](=O)[O-])c1
inactive: [1] | [2] | [4] | [5] | [6] | [7] | [8] | [10]

CCN(CC)CCO
inactive: [1] | [2] | [4] | [5] | [6] | [7] | [9] | [8] | [10]
